Compound activity as filed in PubChem BioAssay.
Rows were chosen to be rich in hits. Some 1.3% of all compounds tested hit in one or more screens of this group.
Gli-Sufu antag = Gli-Sufu pathway antagonists, primary screen, luciferase luminescence, Sufu-KO-LIGHT cells, uHTS | Sufu-KO-LIGHT fibroblasts, Gli luciferase reporter luminescence | inhibition, % at 5 µM | 340,000 compounds, 0.74% hits | AID 588413, 2011;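 active = inhibition above about 55%, limit read from the data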;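 also: 0% = DMSO-treated cells and 100% = wells with medium but no cells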
NCOA1 inh = SRC1 coactivator transcriptional activity inhibitors, primary screen, cell-based, luminescence; Nuclear receptor coactivator 1 (Homo sapiens), Q15788; HEK293 GAL4-SRC1 luciferase reporter; inhibition, % at 3.6 µM; 360,000 compounds, 0.12% hits; AID 588354, 2011;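 active = inhibition above the campaign mean plus 3 SD, with each screening campaign given its own cutoff, cut at about 60% in these data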;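 also: 0% = DMSO treated cells and 100% = gossypol at 36 µM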
NCOA2 inhibitor = inhibition of GAL4-SRC2 driven luciferase reporter, primary screen, SRC2 inhibitor project, cell-based, luminescence; Nuclear receptor coactivator 2 (Homo sapiens), Q15596; HEK293 GAL4-SRC2 luciferase reporter; inhibition, % at 9 µM; 370,000 compounds, 0.17% hits;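 active = inhibition above the mean inhibition of all tested compounds plus 3 SD, set per campaign, cut at about 52% in these data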;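 also: 0% = DMSO treated cells and 100% = cells given Gossypol at 36 µM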
Target sequence (Q15596 whole entry, looked up, the tested form may be a part): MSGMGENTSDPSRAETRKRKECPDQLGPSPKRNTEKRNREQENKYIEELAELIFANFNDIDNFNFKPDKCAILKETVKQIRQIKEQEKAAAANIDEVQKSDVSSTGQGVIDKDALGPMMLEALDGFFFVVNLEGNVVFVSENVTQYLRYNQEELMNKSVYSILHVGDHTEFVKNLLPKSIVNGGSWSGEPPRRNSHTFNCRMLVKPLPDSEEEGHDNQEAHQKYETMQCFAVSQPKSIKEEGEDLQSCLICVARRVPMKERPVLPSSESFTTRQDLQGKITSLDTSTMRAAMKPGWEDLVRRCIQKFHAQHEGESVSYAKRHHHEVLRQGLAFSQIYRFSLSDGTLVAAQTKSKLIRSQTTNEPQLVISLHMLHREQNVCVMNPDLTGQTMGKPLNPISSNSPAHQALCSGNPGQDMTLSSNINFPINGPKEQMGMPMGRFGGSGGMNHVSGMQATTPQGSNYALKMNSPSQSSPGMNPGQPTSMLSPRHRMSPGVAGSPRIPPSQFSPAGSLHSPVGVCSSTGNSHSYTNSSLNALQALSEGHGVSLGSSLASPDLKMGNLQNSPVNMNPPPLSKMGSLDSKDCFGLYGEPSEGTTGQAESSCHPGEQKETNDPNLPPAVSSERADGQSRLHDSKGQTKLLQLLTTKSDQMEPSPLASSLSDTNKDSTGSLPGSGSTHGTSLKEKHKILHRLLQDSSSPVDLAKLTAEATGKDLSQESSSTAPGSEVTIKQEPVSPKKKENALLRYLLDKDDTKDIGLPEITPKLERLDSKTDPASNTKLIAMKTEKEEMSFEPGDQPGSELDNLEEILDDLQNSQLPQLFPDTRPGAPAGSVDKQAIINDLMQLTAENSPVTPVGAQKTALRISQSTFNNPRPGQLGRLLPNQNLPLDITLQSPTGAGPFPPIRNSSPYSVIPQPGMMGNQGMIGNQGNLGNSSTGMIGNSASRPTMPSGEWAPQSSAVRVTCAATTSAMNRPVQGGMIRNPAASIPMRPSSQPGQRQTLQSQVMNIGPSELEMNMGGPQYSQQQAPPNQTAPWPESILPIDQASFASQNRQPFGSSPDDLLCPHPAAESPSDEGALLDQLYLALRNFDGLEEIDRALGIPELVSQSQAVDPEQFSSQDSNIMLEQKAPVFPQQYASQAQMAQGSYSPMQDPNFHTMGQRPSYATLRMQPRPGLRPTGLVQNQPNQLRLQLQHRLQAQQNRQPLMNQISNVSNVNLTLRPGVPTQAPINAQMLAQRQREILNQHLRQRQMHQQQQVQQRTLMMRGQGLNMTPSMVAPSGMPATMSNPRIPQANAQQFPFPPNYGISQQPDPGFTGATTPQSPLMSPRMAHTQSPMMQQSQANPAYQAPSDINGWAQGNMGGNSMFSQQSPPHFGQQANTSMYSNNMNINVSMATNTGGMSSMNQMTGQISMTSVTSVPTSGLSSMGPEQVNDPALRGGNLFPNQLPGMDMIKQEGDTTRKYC
COUP-TFII inh = NR2F2 transcriptional activity inhibitors, primary screen, cell-based, luciferase reporter, HEK293T, luminescence; COUP transcription factor 2 (Homo sapiens), P24468; 370,000 compounds, 0.7% hits; HEK293T NGFI-A luciferase reporter; inhibition, % at 8.6 µM; AID 686940, 2013;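 active = inhibition above a per-plate cutoff, mean inhibition of test wells between control levels plus 3 SD, cut at about 38% in these data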;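 also: cells cotransfected with COUP-TFII expression vector driving the NGFI-A reporter; 0% = median of COUP-TF2 test wells and 100% = reporter-only cells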
LRH-1 inv ag = LRH-1 (NR5A2) inverse agonists, primary screen, cell-based, luminescence, HEK293T, StAR-luciferase reporter | Nuclear receptor subfamily 5 group A member 2 (Homo sapiens), O00482 | LRH-1 transfected, 24 h | inhibition, % at 3.6 µM | 360,000 compounds, 0.13% hits | AID 602396, 2012;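 active = inhibition above the mean inhibition of all tested compounds plus 3 SD, cut at about 73% in these data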;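 also: 0% = DMSO wells and 100% = reporter-only cells lacking LRH-1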
NCOA3 inh = SRC3 coactivator transcriptional activity inhibitors, primary screen, cell-based, luminescence; Nuclear receptor coactivator 3 (Homo sapiens), Q9Y6Q9; HEK293 GAL4-SRC3 luciferase reporter; inhibition, % at 3.6 µM; 360,000 compounds, 0.17% hits;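 active = inhibition above a per-campaign cutoff, the mean of all compounds plus 3 SD, cut at about 60% in these data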;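 also: 0% = DMSO-treated cells and 100% = gossypol-treated cells at 36 µM; higher means less SRC3-driven luciferase light from the GAL4 reporter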
VP16 Luc counter = Gal4-VP16 luciferase reporter inhibitors, counter-screen for COUP-TFII antagonist project, cell-based, luminescence, HEK293; shares compounds with COUP-TFII inh; inhibition, % at 8.5 µM; 2,500 compounds, 25% hits; AID 687007, 2013; in the data active = inhibition above about 13%
NR2F2 inh conf = NR2F2 transcriptional activity inhibitors, confirmation, cell-based, luciferase reporter, HEK293, triplicate | shares compounds with COUP-TFII inh | HEK293 NGFI-A luciferase reporter, luminescence | inhibition, % at 8.5 µM | 2,500 compounds, 45% hits | AID 687008, 2013;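 active = mean inhibition over three repeats above a set limit taken from the earlier primary screen, cut at about 38% in these data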;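 also: 100% = cells given the luciferase reporter alone without the COUP-TF2 vector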
* hit, by the source's call; nt = no result shown; ! = a repeat was not active.

SMILES	Gli-Sufu antag	NCOA1 inh	NCOA2 inhibitor	COUP-TFII inh	LRH-1 inv ag	NCOA3 inh	VP16 Luc counter	NR2F2 inh conf
CC[C@@H](OP(=O)(O)[C@@H](C)N)C(=O)O	nt	nt	2	-6	nt	nt	nt	nt
COC(=O)[C@]12C[C@H](CC(=O)N3CCN(C(=O)c4ccco4)CC3)C(=O)N(Cc3ccc(Cl)cc3Cl)C1=C[C@H](C(C)C)O[C@@H]2C1CC1	nt	nt	-4	31	nt	nt	nt	nt
C=CCN1C(=O)[C@H](CC(=O)N2CCCCC2)[C@@]2(C(=O)OCC)CCCC=C12	nt	nt	15	-9	nt	nt	nt	nt
O=C(Nc1cccc(C(F)(F)F)c1)OCCCN1CCC2(CCC(c3ccccc3)CC2)C1=O (stereo not drawn)	nt	nt	14	7	nt	nt	nt	nt
CO[C@H]([C@H](C)/C=C/N(C)C=O)[C@@H](C)C(=O)CC[C@H](C)[C@H](O)[C@H](C)[C@H]1OC(=O)/C=C/C(C)=C/C[C@H](O)C[C@@H]2C=CC[C@@H](C[C@H](OC)[C@@H](C)[C@@H](OC)C[C@@H](OC)[C@@H]1C)O2	nt	nt	nt	32	nt	nt	nt	nt
CSc1ccccc1OCc1cc(C(=O)N2CCC(c3ccncc3)CC2)no1	nt	5	16	58*	31	4	-3	51*
O=C(Nc1cccc(O)c1)c1cc(-c2ccccc2Cl)on1	-29	-19	31	60*	-10	-9	-12	10
CCCCCCn1ccc(=N)cc1	5	-7	-1	76*	35	-17	4	50*
CCOC(=O)N1CCN(C(=O)C[C@H]2C[C@@]3(C(=O)OC)C(=C[C@H](C(C)(C)C)O[C@@H]3C)N(CCc3ccc(OC)c(OC)c3)C2=O)CC1	nt	nt	-1	1	nt	nt	nt	nt
Cc1ccccc1CCNC(=O)c1ccc(Cl)c(S(=O)(=O)N2CC(C)OC(C)C2)c1 (stereo not drawn)	14	18	29	67*	10	24	1	34
CCN=c1scc(-c2ccc3c(c2)NC(=O)CO3)n1N=C1CCCC1	13	22	3	47*!	22	17	-4	53*
Cn1nc(C(C)(C)C)cc1C(=O)N1CCCCC1c1cc(C(=O)Nc2ccccc2Cl)no1 (stereo not drawn)	nt	7	43	48*	13	10	0	17
Cc1cc2nc(-c3cccnc3SCC(=O)NCc3ccco3)[nH]c2cc1C	-66	-100	-45	-38	-121	-146	nt	nt
COc1ccc(NS(=O)(=O)c2ccc(-c3coc(C)n3)cc2)cc1	9	-3	-7	-22	16	14	nt	nt
COc1ccc(-c2cn3c(C)c(C(=O)Nc4cccc(NC(C)=O)c4)sc3n2)cc1	3	14	4	59*	-2	-32	-29	-5
O=C(CCN1CCOCC1)c1ccc(N2CCCCC2)cc1	-23	11	63*	60*	32	24	39*	40*
CCOC(=O)N1CCN(C(=O)c2ccc3c(c2)N(Cc2ccc(F)cc2)CCS3)CC1	16	2	20	38*	-18	12	2	-1
CCOC(=O)c1c(NC(=S)Nc2ccccc2)sc(C)c1C	-8	-11	6	3	5	5	nt	nt
Cc1nc(N2CCN(Cc3ccc4c(c3)OCO4)CC2)c2oc3ccccc3c2n1	-9	-1	31	83*	21	4	-5	9
C#CCN1CC(N(C)CCOC(=O)c2ccc(F)cc2)CS1(=O)=O (stereo not drawn)	nt	nt	-12	-3	nt	nt	nt	nt
CCn1c(SCC(=O)N2CCN(c3ccccc3)CC2)nnc1-c1c[nH]c2ccccc12	6	16	20	46*	7	12	8	37
